# From PubChem BioAssay
# TRPML1 ag: agonists of human TRPML1 channel; activation, % (concentration not given with the values); 410,000 tested, 0.12% active; TRPML1-expressing cells, Ca2+ dye fluorescence, FDSS; in the data active = activation above about 50%; inconclusive = mostly about 30% to 49%; also: 0% is about no effect
#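 TRPML1-DL cells, Tet-induced overnight (~16 h, 37 degrees C), loaded 45-90 min at room temperature with Ca8 no-wash calcium dye plus quencher. FDSS fluorescence: 10 s baseline, compound pin-transfer, 110 s agonist read, then EC80 54-4 (4uM final) and 110 s antagonist read.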
# BRCA1 expr up: BRCA1 expression activation; MCF7-BRCA1-FFLuc reporter, luminescence, 48 h; response scale: scaled: vehicle 0%, 10 µM genistein 100%; Potency, µM (titrated, usually from 46.1 µM), for inactives: at the highest dose activation, most hits filed as activators; 380,000 tested, 1.1% active; AID 624202; also: potency is read from the fitted curve at half-maximal effect; nearly all actives have a fitted effect of over 80% in size
#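 MCF7 cells carrying a BRCA1-firefly luciferase reporter (2000 cells/well, phenol-red free MEM) were attached for 2 h at 37 °C, then given compounds for 48 h. Luminescence was read 15 min after luciferase reagent; activity normalized to genistein (10 microM) and DMSO.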
# PKM2 activator: PKM2 (human) enzyme activation | P14618 | purified PKM2, Kinase-Glo ATP luminescence, activation; response scale: 0% is enzyme alone, no compound | Potency, µM (titrated, usually from 57.5 µM), for the others: at the highest dose activation, most hits filed as activators | 260,000 tested, 0.34% active; also: potency is read from the fitted curve at half-maximal effect; % is scaled to controls: 0 for no effect and ±100 for the full control effect; nearly all actives have a fitted effect of over 55% in size
#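 Purified hPK-M2 (>95% pure) converted ADP (0.1 mM final) to ATP with 0.5 mM PEP in 50 mM imidazole pH7.2, KCl, MgCl2, Tween 20, BSA; 1 h at room temperature. ATP detected by Kinase-Glo luminescence.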
# TRPML1 inh: blocks the human TRPML1 channel; activity change, negative = inhibition, % (no concentration beside the values); Q9GZU1; 390,000 tested, 0.02% active; TRPML1-inducible cells, Ca2+ dye fluorescence, FDSS; hits give low values; inhibition of EC80 agonist-evoked calcium signal; AID 624415; in the data active = activity change below about -50%; inconclusive = between about -30% and that limit;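 also: stimulus is agonist 54-4 at its EC80 concentration; % is scaled to controls: 0 for no effect and ±100 for the full control effect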
#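 TRPML1-DL cells, Tet-induced overnight (~16 h, 37 °C) at 1,500 cells/well, were loaded with Ca8 no-wash dye plus quencher for 45-90 min at room temperature. Compounds were pinned during FDSS kinetic reading; agonist 54-4 at EC80 (4 uM final) then added.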
# IL2 activator: activators of IL-2; IL-2 activation reporter assay, cell-based qHTS; stimulated with anti-CD3/CD4/CD28 beads; in transgenic mouse T cells; activation, % (series mostly up to about 46 µM); 360,000 tested, 0.065% active; AID 652025; in the data active = activation above about 50%; inconclusive = mostly about 30% to 49%; also: 0% is about no effect
#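 Unstimulated transgenic mouse T cells, 750 per well, received compound and, after 60 minutes, anti-CD3/anti-CD4 bead plus anti-CD28 stimulation. EGFP and DsRed were quantified after 18 hours.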
# PTAP TSG101 blk: blocks PTAP/TSG101 interaction to inhibit HIV-1 budding. AID 493005. 340,000 tested, under 10 active. Potency, µM (highest dose often 115 µM), inactives show at the top dose activity change, negative = inhibition, hits mostly inhibitors. Fluorescence polarization, FITC-PTAP peptide / Tsg101 binding; active = well fitted inhibition curve with a large enough effect in the main read-out, with a control signal flat, not every such curve was filed as active; inconclusive = small, poorly fitted or top-dose-only effect, or effect the other way, or a change in a side signal; inactive = no such curve, though single readings can be large or run the other way; also: potency is read from the fitted curve at half-maximal effect; % of control where 0% means no effect
# Target sequence (Q99816 whole entry, looked up): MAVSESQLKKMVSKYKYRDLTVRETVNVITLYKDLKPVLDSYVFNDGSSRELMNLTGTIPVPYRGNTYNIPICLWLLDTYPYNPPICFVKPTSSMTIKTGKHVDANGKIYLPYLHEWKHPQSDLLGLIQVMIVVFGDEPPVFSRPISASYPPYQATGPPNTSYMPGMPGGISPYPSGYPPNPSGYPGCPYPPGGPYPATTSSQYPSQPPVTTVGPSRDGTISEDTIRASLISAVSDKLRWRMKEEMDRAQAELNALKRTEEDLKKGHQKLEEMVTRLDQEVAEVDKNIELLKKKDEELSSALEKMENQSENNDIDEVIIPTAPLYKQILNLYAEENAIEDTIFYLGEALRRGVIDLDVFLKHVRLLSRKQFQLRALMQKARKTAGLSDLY
#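 Fluorescence anisotropy tracks displacement of a FITC-tagged PTAP peptide (50 nM) from the Tsg101 binding domain (10 uM), following a 20 min room-temperature incubation at pH 7.5.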
# Numbers without * were called inactive; ? = inconclusive; . = no result shown. A selection: hits, their analogues and other compounds. The true share with any hit is near 1.3%. Unless noted, calls follow the shape of the dose curve; as a rule, active = well fitted activation curve with a large enough effect; inconclusive = small, poorly fitted or top-dose-only effect; inactive = no such curve, though single readings can be large or run the other way.
SMILES,TRPML1 ag,BRCA1 expr up,PKM2 activator,TRPML1 inh,IL2 activator,PTAP TSG101 blk
O=C(CCc1nnc(CCCc2ccccc2)o1)NCCCC1CCCC1,0,13µM*,-6%,-9,0,-1%
Cc1c(C(=O)OC2CCCCC2)[nH]c2c1C(=O)CC(c1ccccc1Cl)C2 (stereo not given),0,.,.,-8,.,.
COc1ccc2cc3c(N)nn(C(=O)c4ccccc4Cl)c3nc2c1,0,-41%,20µM*,-5,2,-4%
N#Cc1nc(-c2cccs2)oc1NCCc1ccccc1,0,11µM*,12%,-6,0,-2%
COc1ccc(-c2csc(NC(=O)CSc3nc(C)cs3)n2)cc1,2,13µM*,.,0,0,0%
C=CCOC(=O)C(C#N)c1nc2ccccc2nc1N1CCN(Cc2ccccc2)CC1 (stereo not given),1,-33%,3%,31,2,-6%
CN(C)c1ccc(C(CNC(=O)c2cccs2)N(C)C)cc1 (stereo not given),0,13µM*,.,11,-1,-1%
Nc1ccc(-c2nnc(-c3ccc(N)cc3)o2)cc1,0,5.6µM*,.,-16,-3,-2%
CC(I)CCC(C)[n+]1cccc(I)c1 (stereo not given),0,1%,.,.,.,.
Cc1cc(C(=O)NCc2cccs2)cs1,-1,10µM*,1%,-19,0,1%
O=C(Nc1ccc2[nH]ncc2c1)c1ccccc1Cl,0,2.8µM*,-3%,13,-3,-1%
Cc1cc(-c2ccco2)c(C#N)c2nc3ccccc3n12,11,2.8µM*,?,0,1,?
COc1ccc(/C=C(\C#N)C(=O)NCC2CCCO2)cc1OC (stereo not given),-1,0%,-3%,-14,-3,-6%
O=C1COc2ccc(-c3cc(-c4ccc(F)cc4)c4c(n3)-c3ccccc3OC4)cc2N1,0,2%,.,21,.,.
Cc1ccc(CNC(=O)Cn2ccc3cc(S(=O)(=O)N4CCCC4)ccc32)o1,1,-4%,16µM*,-19,-1,-3%
O=C(O)C1C2C=CC(O2)C1C(=O)Nc1ccc(S(=O)(=O)Nc2ccccc2)cc1 (stereo not given),1,3%,28µM*,-9,1,-6%
O=C(Cc1ccc(OCCC2CCCCC2)cc1)NO,0,3%,.,.,.,.
O=C(N/N=C/c1c[nH]c2ccccc12)c1cccc(O)c1,2,13µM*,.,14,3,-1%
Cc1ccc(NC(=O)CCC(=O)c2cccs2)c(O)c1,-1,11µM*,4%,3,0,-4%
CC1(C)CSC(=NCc2ccccc2)N1C(=O)c1cccc([N+](=O)[O-])c1,94*,-83%,-1%,-6,-1,-1%
Cc1nc2c(ccc3nc(NC(=O)c4ccc5c(c4)OCCO5)sc32)s1,0,2.8µM*,4%,-9,-1,6%
Cc1nc(C)c(CCNS(=O)(=O)c2ccc(C)c(C)c2)s1,2,0%,.,-7,.,.
Cc1ccc2nc(/C=C/c3ccc(N(C)C)cc3)ccc2c1,20,.,.,.,.,.
CC(C)(C)n1ncc2c(=O)n(Cc3ccc(Cl)cc3C(F)(F)F)cnc21,1,.,.,-2,.,.
COc1ccc(CCNC(=O)CCc2cn(Cc3ccc(C)cc3)c3ccccc23)c(OC)c1OC,1,.,.,28,.,.
CCOC(=O)c1c(NS(=O)(=O)c2cccc(OC)c2)sc2c1CCC2,2,0%,16µM*,3,-3,.
COCc1nc(-c2ccc(-c3ccccc3)nc2OC)no1,1,10µM*,3%,40,-1,-3%
O=[N+]([O-])c1cccc(S(=O)(=O)c2ccc(NCCOCCO)c([N+](=O)[O-])c2)c1,1,0%,.,0,-1,0%
COc1ccc(Cc2c(-c3cccc(Br)c3)nc3ccc(Br)cn23)c(C)c1,1,68%,.,11,-1,.
CC(=O)Nc1ccccc1-c1nnn(CC(=O)Nc2ccc3c(c2)OCCO3)n1,2,-20%,-7%,4,1,-5%
